Screens: PubChem, National Center for Advancing Translational Sciences (NCATS)
Shown are actives, neighbours in structure and some others; about 1.1% of the full set was active somewhere.
AmpC detergent: qHTS Inhibitors of AmpC Beta-Lactamase (assay with detergent); AID 485294, 2010; Potency, µM (doses to about 114 µM), without a hit: at the highest dose activity change, negative = inhibition, usual class: inhibitors; 370,000 tested, 0.041% active; AmpC hydrolysis of nitrocefin, absorbance 480 nm, 0.01% Triton;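 further: 0% = no-compound wells and -100% = no-enzyme wells; nearly all actives have a fitted effect of over 25% in size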
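AmpC (5.3 nM in the dispensed reagent) in 20 mM phosphate pH 7.0 with 0.01% (detergent screen) or 0.0001% Triton X-100 was preincubated with compounds for 15 min at room temperature. Nitrocefin was then added from an 800 uM solution, and hydrolysis was followed at 480 nm.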
AMA1 RON2 block: qHTS for Inhibitors of AMA1-RON; Towards Development of Antimalarial Drug Lead: Primary Screen. Plasmodium falciparum AMA1 (3D7) - RON2 peptide interaction. AlphaScreen AMA1-biotinylated RON2 peptide binding. Potency, µM (series often up to 58.2 µM), for inactives: top-dose activity change, negative = inhibition, most hits filed as inhibitors. 360,000 tested, 0.2% active. AID 720542, 2013;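 further: 0% = vehicle wells and -100% = peptide control; nearly all actives have a fitted effect of over 45% in size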
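AMA1 (3D7) with his tag at 25 nM final met compounds first, then biotinylated RON2 peptide at 25 nM; detection used donor plus acceptor beads, 10 µg/mL apiece, read by AlphaScreen after 30 min at room temperature.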
Giardia FBPA inh-1: qHTS Assay for Inhibitors of Fructose-1,6-bisphosphate Aldolase from Giardia Lamblia. 290,000 tested, 0.71% active. A8B2U2. Potency, µM (top dose mostly 59.6 µM), inactives show at the top dose activity, negative = inhibition, usual class: inhibitors. purified Giardia FBPA; further: nearly all actives have a fitted effect of over 55% in size
Target sequence (A8B2U2 whole entry, looked up): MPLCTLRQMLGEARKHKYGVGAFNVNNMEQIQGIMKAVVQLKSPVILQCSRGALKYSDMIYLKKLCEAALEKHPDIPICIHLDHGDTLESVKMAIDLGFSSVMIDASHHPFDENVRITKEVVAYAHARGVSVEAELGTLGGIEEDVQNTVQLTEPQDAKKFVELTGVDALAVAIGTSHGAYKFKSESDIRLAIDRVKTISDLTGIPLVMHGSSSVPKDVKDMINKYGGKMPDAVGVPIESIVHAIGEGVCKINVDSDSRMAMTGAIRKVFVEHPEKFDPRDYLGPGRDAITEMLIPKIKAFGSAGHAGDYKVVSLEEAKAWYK
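Giardia FBPA (40 nM reagent) was preincubated 10 min at RT with compound (up to 57.5 uM final), then substrate plus GAPDH/TPI/NAD/arsenate coupling system with diaphorase/resazurin was added; resorufin fluorescence (525/598 nm) was read after 20 min.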
AmpC no deterg: qHTS Inhibitors of AmpC Beta-Lactamase (assay without detergent); AmpC nitrocefin hydrolysis, absorbance 480 nm, 0.0001% Triton; Potency, µM (doses to about 57.1 µM), without a hit: top-dose activity change, negative = inhibition, usual class: inhibitors; 330,000 tested, 0.52% active; AID 485341, 2010;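 further: plate controls were no compound for no effect and no enzyme for full effect; nearly all actives have a fitted effect of over 20% in size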
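AmpC (5.3 nM in the dispensed reagent) in 20 mM phosphate pH 7.0 with 0.01% (detergent screen) or 0.0001% Triton X-100 was preincubated with compounds for 15 min at room temperature. Nitrocefin was then added from an 800 uM solution, and hydrolysis was followed at 480 nm.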
Giardia growth: qHTS Assay for Inhibitors of Fructose-1,6-bisphosphate Aldolase from Giardia Lamblia: Giardia lamblia growth inhibition | shares compounds with Giardia FBPA inh-1 | 1,500 tested, 5% active | Giardia lamblia trophozoite growth inhibition | Potency, µM (top dose mostly 57.5 µM), inactives show at the top dose activity change, negative = inhibition, hits mostly inhibitors;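 further: trophozoites exposed to compound for 48 h at 37 °C; nearly all actives have a fitted effect of over 70% in size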
Mammal cell tox: qHTS Assay for Inhibitors of Fructose-1,6-bisphosphate Aldolase from Giardia Lamblia: Mammalian cellular toxicity | shares compounds with Giardia FBPA inh-1 | mammalian cell viability counter-screen, qHTS | Potency, µM (highest dose often 57.5 µM), without a hit: top-dose viability change, negative = toxicity, usual class: inhibitors | 1,500 tested, 4% active | AID 2786, 2010;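 further: Chinese hamster ovary cells used as mammalian cytotoxicity surrogate; viability measured as cellular ATP by luminescence; compound exposure lasted 48 h before reading; nearly all actives have a fitted effect of over 60% in size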
Giardia FBPA inh-2: qHTS Assay for Inhibitors of Fructose-1,6-bisphosphate Aldolase from Giardia Lamblia: Primary screen confirmation | shares compounds with Giardia FBPA inh-1 | purified Giardia aldolase enzyme activity, qHTS | Potency, µM (top dose mostly 57.5 µM), without a hit: top-dose activity change, negative = inhibition, actives largely listed as inhibitors | 1,500 tested, 5% active; further: nearly all actives have a fitted effect of over 45% in size
Rabbit aldolase: qHTS Assay for Inhibitors of Fructose-1,6-bisphosphate Aldolase from Giardia Lamblia: Rabbit FBPA Selectivity; AID 2794, 2010; Potency, µM (highest dose often 57.5 µM), for the others: at the highest dose activity, negative = inhibition, actives largely listed as inhibitors; shares compounds with Giardia FBPA inh-1; Rabbit muscle FBPA enzyme inhibition, selectivity counter-screen; 1,500 tested, 4% active; further: nearly all actives have a fitted effect of over 60% in size
GAPDH counter: qHTS Assay for Inhibitors of Fructose-1,6-bisphosphate Aldolase from Giardia Lamblia: Coupling assay counterscreen confirmation | shares compounds with Giardia FBPA inh-1 | GAPDH coupling enzyme counterscreen, biochemical, qHTS | Potency, µM (series often up to 57.5 µM), for the others: at the highest dose activity change, negative = inhibition, usual class: inhibitors | 1,500 tested, 6% active; further: nearly all actives have a fitted effect of over 55% in size
An asterisk follows results filed as active; ? = inconclusive; . = no result given; [ ] = another dose, or the depositor's remark. The call rests on the fitted dose curve; in most records, active means well fitted curve in the direction sought with a large enough effect; inconclusive means small, poorly fitted or top-dose-only effect, or another doubt; inactive means no such curve, though single readings can be large; an effect the other way counts as inactive or inconclusive. Unless noted, on the % scale 0 is the no-effect control and ±100 the full control effect; potency means the concentration at half of the fitted maximal effect.

SMILES	AmpC detergent	AMA1 RON2 block	Giardia FBPA inh-1	AmpC no deterg	Giardia growth	Mammal cell tox	Giardia FBPA inh-2	Rabbit aldolase	GAPDH counter
CC1(C)NC(=O)N(CC(=O)OCC(=O)N2CCN(S(=O)(=O)c3ccccc3)CC2)C1=O	?	5%	.	-10%	.	.	.	.	.
O=C(Nc1ccccc1C(=O)O)/C(=C/c1ccc([N+](=O)[O-])cc1)NC(=O)c1ccc(Br)o1	8%	4%	18µM*	-8%	73%	4%	-21%	-24%	-20%
N#CCCN(CCC#N)S(=O)(=O)c1ccc(C(=O)Nc2nnc(C3=COCCO3)o2)cc1	2%	64%	16µM*	-12%	?	15%	5%	16%	2%
CNc1cccccc1=S	0%	?	10µM*	29%	-13%	5%	?	?	32µM*
CCN(CC(=O)Nc1ccc(NC(C)=O)cc1)C(=O)/C=C/c1ccccc1	?	1%	.	-20%	.	.	.	.	.
C[C@H](N)C(=O)N1CCC(C(=O)N[C@@H](Cc2ccccc2)C(=O)Nc2ccc(F)cc2)CC1	-10%	13%	16µM*	-19%	-26%	12%	-2%	-3%	3%
O=C(COC(=O)/C=C/c1cccc(C(F)(F)F)c1)NCc1ccc(F)cc1	1%	-8%	0%	-31%	.	.	.	.	.
CC(C)N(CC#CCC(O)(c1ccccc1)C1CCCC1)CCO (centres undefined)	4%	-26%	10µM*	28%	4%[38.3 µM]	-3%	2%	1%	0%
O=C(Nc1cccc(Cl)c1)c1ccccc1	-9%	15%	.	-12%	.	.	.	.	.
CCSC1=NC2(CCN(C(=O)NC3CCCCC3)CC2)N=C1c1ccc(C)cc1	-11%	.	.	.	.	.	.	.	.
COc1ccccc1NCC(O)COc1ccc(C(C)(C)C)cc1 (centres undefined)	0%	?	18µM*	-17%	?	9%	-12%	-1%	-12%
CCOC(=O)c1ccc(NC(=O)Cn2nnc(-c3ccccc3)n2)cc1	1%	-2%	6%	-8%	.	.	.	.	.
Cc1cc(N/N=C(/CCC(=O)O)C(=O)O)nc2ccccc12	?	55%	16µM*	-22%	6%[10.4 µM]	-4%	-3%	-21%	?
CCN(CC)c1ccc(NC(=O)CCCN2C(=O)C(c3ccccc3)Oc3cccnc32)c(C)c1 (centres undefined)	4%	.	.	.	.	.	.	.	.
O=C(O)/C=C\C(=O)Nc1ccc(Oc2ccccc2)cc1	1%	-15%	18%	-15%	.	.	.	.	.
COc1cccc(CN(C)CC(=O)Nc2cccc3ccccc23)c1	-3%	-7%	18µM*	-13%	2%[10.4 µM]	-9%	2%	5%	8%
CN1CCC(NCCC(c2ccc(F)cc2)c2ccc(Cl)cc2)CC1 (centres undefined)	3%	17%	14µM*	45%	?	20µM*	7%	8%	-3%
C=CSc1sc(Cl)c(N2CCOCC2)c1[N+](=O)[O-]	4%	?	1%	-15%	.	.	.	.	.
CC(=O)Nc1ccc(SCC(CC(C)C)N2CCN(CCc3ccccc3)CCC2=O)cc1 (centres undefined)	.	.	-3%	.	.	.	.	.	.
